Screening data as filed in PubChem BioAssay.
Only a selection was taken, and hits are over-represented in it overall.
12-LOX inh: inhibitors of human 12S-lipoxygenase ALOX12; P18054; purified 12hLO, xylenol orange hydroperoxide absorbance; Potency, µM (highest dose often 108 µM), actives largely listed as inhibitors; actives 1.1% (n = 580,000); AID 1671190
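Purified human 12hLO (150 nM final) in 25 mM Hepes, 0.01% Triton X-100, pH 7.0 was preincubated 15 min at room temperature with compound. Then 40 uM arachidonic acid was added, 30 min. Hydroperoxide was read by Fe-XO absorbance ratio 573/405 nm.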
G9a inh: G9a (human) methyltransferase inhibition. Q96KQ7. G9a H3K9 monomethylation, AlphaScreen, 2 h. actives 8.8% (n = 350,000). Potency, µM (doses to about 102 µM), most hits filed as inhibitors; further: nearly all actives have a fitted effect of over 75% in size
Target sequence (Q96KQ7 913-1193 limits assumed): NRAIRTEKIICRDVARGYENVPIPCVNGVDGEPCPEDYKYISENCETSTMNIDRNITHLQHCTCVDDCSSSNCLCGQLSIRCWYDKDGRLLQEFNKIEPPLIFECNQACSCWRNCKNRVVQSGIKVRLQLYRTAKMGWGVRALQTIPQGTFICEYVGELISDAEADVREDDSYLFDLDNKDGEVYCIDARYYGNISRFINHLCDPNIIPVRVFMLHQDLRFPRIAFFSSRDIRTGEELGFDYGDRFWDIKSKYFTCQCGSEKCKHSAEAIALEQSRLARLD
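Signal arises when biotinylated H3K9 peptide, once monomethylated, bridges streptavidin donor and antibody-captured acceptor beads. Enzyme at 20 nM was preincubated 15 min with test compounds; peptide 500 nM and SAM 20 uM then reacted for 2 h.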
Sfp inh: blocks B. subtilis Sfp PPTase activity. Q9F4F7. Biochemical Sfp PPTase activity, qHTS. Potency, µM, usual class: inhibitors. actives 3.5% (n = 310,000);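 further: the enzyme is Sfp with the accession as filed and its product quenches rhodamine fluorescence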
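Fluorescence-quenching assay: 15 nM Sfp-PPTase preincubated 15 min at room temperature with compound, then 5 uM rhodamine-CoA and 12.5 uM BHQ-2-labelled YbbR peptide added. Fluorescence (ex 525/em 598 nm) read at start and after 30 min; difference gives rate.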
Glioma ERSR ind: inducers of ER stress response in human glioma cells; U87-MG GRP78 promoter luciferase reporter, 16 h; Potency, µM, most hits filed as activators; actives 0.02% (n = 420,000); AID 602332; further: series mostly up to about 76 µM; nearly all actives have a fitted effect of over 35% in size
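ERSR induction read as luciferase luminescence (Bright-Glo, 10 min at room temperature) in stably transfected human U87-MG glioma cells exposed to compounds for 16 h, using GRP78 as sensor.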
VDR inhibitor: vitamin D3 receptor (human) inhibition; VDR-SRC2-3 peptide fluorescence polarization, 2 h; Potency, µM, most hits filed as inhibitors; actives 0.93% (n = 400,000); AID 504847
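Compounds are added to VDR with labelled SRC2-3 coactivator peptide and held 2 h at room temperature. Inhibition of the VDR–peptide interaction is then read as a change in fluorescence polarization.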
Hits are given with their value; i = inactive; ? = inconclusive; nt = not tested or not shown; ! = a repeat was not active; [ ] = another dose, or the depositor's remark. The call rests on the fitted dose curve; in most records, active means well fitted curve in the direction sought with a large enough effect; inconclusive means small, poorly fitted or top-dose-only effect, or another doubt; inactive means no such curve, though single readings can be large; an effect the other way counts as inactive or inconclusive.

SMILES	12-LOX inh	G9a inh	Sfp inh	Glioma ERSR ind	VDR inhibitor
COCc1nn2c(=O)c(NC(=O)c3ccc(F)cc3)cnc2s1	i	nt	nt	nt	nt
Cc1ccoc1C(=O)NCc1cccc(C(F)(F)F)c1	i	nt	nt	nt	nt
Oc1ccc(CNc2ccccc2)c2cccnc12	nt	1.3µM	i	i	?
O=C(NCC(c1ccc(F)cc1)N1CCOCC1)c1ccc(Br)o1 (configuration not stated)	?	50µM	i	i	i
O=C(Nc1cccnc1)C1=C(c2ccccc2)S(=O)(=O)CCO1	i	nt	nt	nt	nt
COc1ccc(C(=O)N2CCc3nc(C(C)C)nc(-c4ccc(OC)cc4)c3CC2)cc1	i	nt	nt	nt	nt
COc1ccc(C(CC(=O)NCc2ccccc2)Sc2n[nH]c(-c3ccccc3)n2)cc1 (configuration not stated)	i	i	i	i	i
COc1ccc(NC(=O)c2cc(-c3ccc[nH]3)n[nH]2)cc1OC	i	nt	nt	nt	nt
COc1ccc(N2CCN(C(=O)c3ccc(S(=O)(=O)N4CCOCC4)cc3)CC2)cc1	?	8.91µM	i	i	i
Cc1cccc(-n2cc[nH]c2=S)c1	i	2.8µM	56µM	i	i
O=C(COc1cccc2ccccc12)Nc1ccc(Cl)cc1C(=O)O	?	79µM	i	?	?
COc1ccc(C(=O)N2CCCC(Nc3ccc(F)c(F)c3)C2)c(OC)n1 (configuration not stated)	i	i	i	i	i
COc1cc(C(=O)NC(c2ccccc2)c2ccccc2)cc(OC)c1C	nt	50µM	i	i	i
CN(C)c1ccc(C=NNc2ccccn2)c(Cl)c1	i	nt	nt	i	i
CCc1ccc2c(CN3CCN(S(=O)(=O)c4ccc5c(c4)OCCO5)CC3)cc(=O)oc2c1	i	?	i	i	i
C=C(C)Cn1c(SCCOCC)nc2c1c(=O)[nH]c(=O)n2C	i	nt	nt	nt	nt
Cc1cc(C)c(S(=O)(=O)n2cc3c(=O)n(C)c(=O)n(C)c3n2)cc1C	i	nt	nt	nt	nt
C=CCn1c(SCC(=O)N2c3ccccc3Sc3ccccc32)nnc1-c1ccco1	22µM	?	i	i	i
Cc1cccn2c(=O)c(/C=C(\C#N)C(=O)NC3CCS(=O)(=O)C3)c(N3CCC(C(N)=O)CC3)nc12 (configuration not stated)	i	i	i	i	i
Cc1nc(Cc2nc(-c3ccc4c(c3)OCCCO4)cs2)cs1	i	nt	nt	nt	nt
COc1ccc(/C=N/NC(=O)Cn2nc(C)c([N+](=O)[O-])c2C)cc1	i	i	i	i	?
O=[N+]([O-])c1ccc2nc(-c3ccccc3)[nH]c2c1	?	i	i	i	i
Cc1ccc(C2=NC3(CCN(C(=O)COc4ccc(F)cc4)CC3)ON2)cc1	i	nt	nt	nt	nt
COc1c(Cl)cc(NCC(=O)NC(C)(C#N)C(C)C)cc1Cl (configuration not stated)	i	nt	nt	nt	nt
CC12CC(C)(C)C(C#N)(C(N)=C1C#N)C(=C(C#N)C#N)N2 (configuration not stated)	i	nt	nt	nt	nt
SMILES	12-LOX inh	G9a inh	Sfp inh	Glioma ERSR ind	VDR inhibitor
Cc1ccc(NC(=O)CN(C)S(=O)(=O)c2ccc(C(=O)N3CCOCC3)s2)c(C)c1	i	nt	nt	nt	nt
Cc1ccc(S(=O)(=O)N2CCN(C(=O)Cc3ccc(S(=O)(=O)N4CCOCC4)s3)CC2)cc1	i	79.4µM	i	i	i
O=C(c1ccco1)N(Cc1ccccc1)Cc1ccccn1	i	79µM	i	i	?
Cc1ccccc1NC(=S)N(CCc1c(C)[nH]c2ccc(F)cc12)Cc1cccnc1	i	56µM	i	i	i
O=[N+]([O-])c1ccc([C@H](O)[C@H](CO)N=Cc2ccccc2O)cc1	i	8.91µM	i	i	i
CCCN(CCC)CCNC(=O)CCC(=O)Nc1ccc2nc(N3CCN(C)CC3)cc(C)c2c1	i	?	i	i	i
C/C(=N\N=C(N)N)c1ccc(Cl)c(Cl)c1	i	50µM	i	i	i
CC1(C)CC(N2CCCCC2)=CC(=NCCCN2CCOCC2)C1	22µM	nt	nt	nt	nt
CCn1c(CSc2n[nH]c(-c3ccccc3)n2)nc2cc(S(=O)(=O)N(C)C)ccc21	i	nt	nt	nt	nt
Fc1ccc(NC(=S)N2CCCc3ccccc32)cc1	?	40µM	i	i	i
C/C(=N/NS(=O)(=O)c1ccc(Cl)cc1)c1cccc(O)c1	i	i	i	i	i
Cc1cccc(C)c1Nc1c(-c2ccccn2)nc2ccccn12	?	40µM	i	i	i
O=C(NCc1ccccn1)C1CCCN(S(=O)(=O)c2ccccc2)C1 (configuration not stated)	i	35µM	i	i	i
COc1ccc(CCN2C(=O)CN(Cc3ccccc3)CC2=O)cc1OC	i	i	i	i	i
COc1ccc(Br)cc1C1CC(=O)N2CN(C)CSC2=C1C#N (configuration not stated)	28.2µM	1.41µM	2.24µM	i	?
O=C(NNc1nc2cc3c(cc2s1)OCO3)c1cccc(F)c1	i	8.9µM	28µM	i	i
Cc1ccccc1NC(=O)c1cc(N)ccc1N1CCCCC1	i	32µM	i	i	i
COc1cccc(C(=O)NCc2ccc3c(c2)cc(C)n3C)c1	i	50µM	i	i	i
O=C(N/N=C/c1ccccn1)c1ccc(Br)o1	i	i	18µM	i	i
C=C1C(=O)O[C@@H]2[C@H]3O[C@]3(C)CCC=C(C)CC[C@@H]12	i	i[12.7 µM]	i	i	35.5µM!
Cc1cccc2cc(C(c3nnnn3C(C)(C)C)N3CCN(C(=O)c4ccco4)CC3)c(=O)[nH]c12 (configuration not stated)	i	?	56µM	i	i
CCn1c(Cc2ccccc2)nnc1SCC(=O)c1c(N)n(C2CC2)c(=O)[nH]c1=O	i	i[12.7 µM]	nt	i	i
Cc1cc(C)cc(NC(=S)NCCC(C)C)c1	i	nt	nt	nt	nt
COc1ccc(N2CCN(C(=O)c3cccc(NC(=O)c4nsc5ccccc45)c3)CC2)cc1	i	10µM	nt	i	i
CCCCCC(=O)NNC(=S)NC(C)=O	i	18µM	79µM	i	i
SMILES	12-LOX inh	G9a inh	Sfp inh	Glioma ERSR ind	VDR inhibitor
CCCNc1nc2ccccc2nc1C(=O)Nc1cccc(C)c1	i	nt	nt	nt	nt
CCc1ccc(CN(C)CC(=O)Nc2ccccc2[N+](=O)[O-])cc1	i	79µM	i	i	i
FC(F)(F)c1ccc(Oc2ccc(CN3CCCC3)cc2Cl)nc1	i	nt	nt	nt	nt
CC(Sc1nc(C(C)(C)C)cc(-c2ccccc2)c1C#N)C(=O)Nc1ccccc1 (configuration not stated)	?	7.94µM	14.1µM	i	?
CCCNC(=O)N[C@@H]1CCC[C@@H](C(=O)N(CC)CC)CC(=O)N(C)C1	40µM	nt	nt	nt	nt
C[S+](=O)([O-])N1CC2(CCN(Cc3cccnc3)C2)Cc2ccccc21 (configuration not stated)	i[6.33 µM]	nt	nt	nt	nt
